Assay in all cases: DAPPL (digital affinity profiling via proximity ligation, sequencing); 10 mM Tris-HCl pH 7.5, 50 mM NaCl, 1 mM DTT, 4% glycerol, room temperature, 30 min; GST-TFs on glutathione beads, 16-mer random dsDNA library, 0.1% formaldehyde crosslink after washing; high values mean tight binding
One assay deals with T1, FEV (Homo sapiens, UniProt Q99581 1-238).
T1 sequence: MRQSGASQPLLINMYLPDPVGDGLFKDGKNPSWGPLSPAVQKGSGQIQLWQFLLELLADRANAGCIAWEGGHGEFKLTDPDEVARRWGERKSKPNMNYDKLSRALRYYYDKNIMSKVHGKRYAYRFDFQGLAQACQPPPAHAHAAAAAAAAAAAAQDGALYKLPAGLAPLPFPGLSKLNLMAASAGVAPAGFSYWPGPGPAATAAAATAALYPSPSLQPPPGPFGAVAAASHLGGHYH
As to conditions: protein: recombinant; tags: N-terminal GST; dsDNA, one strand shown. An outline of the steps: (§1)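 Pools were built from human transcription factors expressed in yeast as GST fusions, captured on glutathione beads and DNA-barcoded, along with a tag-only sample. Incubation with 200 nmole of a 16-mer random double-stranded DNA library lasted 30 min at room temperature in Tris/NaCl/DTT/glycerol buffer, and was followed by washing, 0.1% formaldehyde crosslinking, proximity ligation, PCR amplification and Illumina NextSeq500 sequencing. Binding signal is the quotient of each hexamer's read frequency for a factor and its frequency for the tag-only sample.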

A further assay has as its target ETV5 (Homo sapiens, UniProt P41161 1-510). As to conditions: protein: recombinant; tags: N-terminal GST; dsDNA, one strand shown. An outline of the steps: as §1
Another assay addresses HSF1 (Homo sapiens, UniProt Q00613 1-529). The following applies: protein: recombinant; tags: N-terminal GST; chain copies: 3; dsDNA, one strand shown. An outline of the steps: as §1
The target of another assay is T2, SPIC (Homo sapiens, UniProt Q8N5J4 1-248).
T2 sequence: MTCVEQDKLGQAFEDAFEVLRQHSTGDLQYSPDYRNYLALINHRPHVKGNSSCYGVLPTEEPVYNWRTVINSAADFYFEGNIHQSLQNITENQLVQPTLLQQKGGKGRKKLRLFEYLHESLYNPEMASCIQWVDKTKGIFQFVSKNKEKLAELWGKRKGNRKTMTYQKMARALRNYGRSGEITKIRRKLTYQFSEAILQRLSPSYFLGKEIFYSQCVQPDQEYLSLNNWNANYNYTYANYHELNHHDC
As to conditions: protein: recombinant; tags: N-terminal GST; dsDNA, one strand shown. Put shortly: as §1

In a further assay the target is ELF4 (Homo sapiens, UniProt Q99607 1-663). The following applies: protein: recombinant; tags: N-terminal GST; dsDNA, one strand shown. An outline of the steps:
as §1

Another assay concerns the target T3, ELK4 (Homo sapiens, UniProt P28324-2 1-405).
T3 sequence: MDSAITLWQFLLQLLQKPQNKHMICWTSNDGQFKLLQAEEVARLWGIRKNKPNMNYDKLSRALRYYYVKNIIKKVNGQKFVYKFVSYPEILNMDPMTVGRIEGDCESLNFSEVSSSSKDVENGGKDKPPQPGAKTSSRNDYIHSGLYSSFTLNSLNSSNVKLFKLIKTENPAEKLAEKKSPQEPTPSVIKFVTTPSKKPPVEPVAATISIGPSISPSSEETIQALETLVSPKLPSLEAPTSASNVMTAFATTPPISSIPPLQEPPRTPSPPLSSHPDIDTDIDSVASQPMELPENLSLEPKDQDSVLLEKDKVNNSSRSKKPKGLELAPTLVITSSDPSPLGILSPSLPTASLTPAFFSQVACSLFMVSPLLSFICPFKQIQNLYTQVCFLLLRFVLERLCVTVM
As to conditions: protein: recombinant; tags: N-terminal GST; dsDNA, one strand shown. Put shortly: as §1

Another assay concerns the target T4, ETV2 (Homo sapiens, UniProt O00321 1-342).
T4 sequence: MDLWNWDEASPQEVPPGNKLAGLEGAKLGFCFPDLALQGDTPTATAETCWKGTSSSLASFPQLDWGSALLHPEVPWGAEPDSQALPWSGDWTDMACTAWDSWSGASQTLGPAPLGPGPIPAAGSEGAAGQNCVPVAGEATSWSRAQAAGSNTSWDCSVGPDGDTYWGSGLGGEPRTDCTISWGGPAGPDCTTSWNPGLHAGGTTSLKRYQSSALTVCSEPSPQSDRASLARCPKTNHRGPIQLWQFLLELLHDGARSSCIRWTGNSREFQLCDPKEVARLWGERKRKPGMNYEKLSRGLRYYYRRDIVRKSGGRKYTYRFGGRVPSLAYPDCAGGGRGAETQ
The following applies: protein: recombinant; tags: N-terminal GST; dsDNA, one strand shown. Put shortly:
as §1

The next assay has as its target T5, ELF3 (Homo sapiens, UniProt P78545 1-371).
T5 sequence: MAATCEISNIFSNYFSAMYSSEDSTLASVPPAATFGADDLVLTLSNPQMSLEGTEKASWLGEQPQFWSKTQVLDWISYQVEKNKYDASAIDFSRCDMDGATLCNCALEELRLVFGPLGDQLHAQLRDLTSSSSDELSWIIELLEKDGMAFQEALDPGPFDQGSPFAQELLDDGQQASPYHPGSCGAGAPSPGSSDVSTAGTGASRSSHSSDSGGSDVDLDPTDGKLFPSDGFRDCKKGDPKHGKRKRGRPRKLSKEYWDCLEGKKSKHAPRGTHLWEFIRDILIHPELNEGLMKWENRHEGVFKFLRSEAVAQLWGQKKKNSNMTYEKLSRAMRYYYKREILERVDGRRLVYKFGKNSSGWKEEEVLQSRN
The following applies: protein: recombinant; tags: N-terminal GST; dsDNA, one strand shown. An outline of the steps:
as §1

In a further assay the target is CRX (Homo sapiens, UniProt O43186 1-299). The following applies: protein: recombinant; tags: N-terminal GST; dsDNA, one strand shown. Put shortly: as §1
A further assay deals with ETV1 (Homo sapiens, UniProt P50549 1-477). The following applies: protein: recombinant; tags: N-terminal GST; dsDNA, one strand shown. Put shortly: as §1
Sequence of ETV1 (P50549 whole entry): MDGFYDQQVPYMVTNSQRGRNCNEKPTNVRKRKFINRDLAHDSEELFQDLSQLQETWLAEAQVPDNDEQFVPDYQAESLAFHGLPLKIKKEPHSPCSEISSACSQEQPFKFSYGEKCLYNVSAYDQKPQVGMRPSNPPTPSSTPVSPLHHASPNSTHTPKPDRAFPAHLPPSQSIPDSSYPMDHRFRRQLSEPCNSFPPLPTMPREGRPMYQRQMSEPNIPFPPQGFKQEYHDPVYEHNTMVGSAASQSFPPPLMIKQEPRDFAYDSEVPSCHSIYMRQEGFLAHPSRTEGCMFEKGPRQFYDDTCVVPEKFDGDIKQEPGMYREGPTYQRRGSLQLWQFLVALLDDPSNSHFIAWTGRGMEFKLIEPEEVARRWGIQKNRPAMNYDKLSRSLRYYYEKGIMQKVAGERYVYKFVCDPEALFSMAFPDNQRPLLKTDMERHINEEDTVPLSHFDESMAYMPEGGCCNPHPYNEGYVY

Sequence of CRX (O43186 whole entry): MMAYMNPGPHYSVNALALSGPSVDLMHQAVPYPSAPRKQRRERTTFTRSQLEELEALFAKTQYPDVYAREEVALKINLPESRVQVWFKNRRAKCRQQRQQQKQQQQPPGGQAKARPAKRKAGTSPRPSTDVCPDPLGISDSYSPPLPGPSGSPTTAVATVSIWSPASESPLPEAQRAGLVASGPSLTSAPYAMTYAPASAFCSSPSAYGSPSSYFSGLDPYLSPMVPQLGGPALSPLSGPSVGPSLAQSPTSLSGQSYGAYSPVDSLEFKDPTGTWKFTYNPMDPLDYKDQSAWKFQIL
Sequence of HSF1 (Q00613 whole entry): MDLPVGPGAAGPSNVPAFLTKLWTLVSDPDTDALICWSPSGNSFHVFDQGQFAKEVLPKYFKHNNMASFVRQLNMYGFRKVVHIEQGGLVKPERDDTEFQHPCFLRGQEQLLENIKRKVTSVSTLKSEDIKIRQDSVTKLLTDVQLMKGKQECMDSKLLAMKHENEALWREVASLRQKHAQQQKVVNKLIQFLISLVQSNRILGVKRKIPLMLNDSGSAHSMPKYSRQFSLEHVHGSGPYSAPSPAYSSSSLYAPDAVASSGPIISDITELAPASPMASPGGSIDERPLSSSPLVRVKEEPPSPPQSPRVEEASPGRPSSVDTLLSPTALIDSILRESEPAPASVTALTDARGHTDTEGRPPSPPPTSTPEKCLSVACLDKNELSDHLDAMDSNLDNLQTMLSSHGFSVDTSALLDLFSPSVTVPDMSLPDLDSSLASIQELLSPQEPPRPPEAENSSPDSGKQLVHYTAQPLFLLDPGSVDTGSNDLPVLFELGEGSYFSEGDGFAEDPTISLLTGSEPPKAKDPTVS
Sequence of ELF4 (Q99607 whole entry): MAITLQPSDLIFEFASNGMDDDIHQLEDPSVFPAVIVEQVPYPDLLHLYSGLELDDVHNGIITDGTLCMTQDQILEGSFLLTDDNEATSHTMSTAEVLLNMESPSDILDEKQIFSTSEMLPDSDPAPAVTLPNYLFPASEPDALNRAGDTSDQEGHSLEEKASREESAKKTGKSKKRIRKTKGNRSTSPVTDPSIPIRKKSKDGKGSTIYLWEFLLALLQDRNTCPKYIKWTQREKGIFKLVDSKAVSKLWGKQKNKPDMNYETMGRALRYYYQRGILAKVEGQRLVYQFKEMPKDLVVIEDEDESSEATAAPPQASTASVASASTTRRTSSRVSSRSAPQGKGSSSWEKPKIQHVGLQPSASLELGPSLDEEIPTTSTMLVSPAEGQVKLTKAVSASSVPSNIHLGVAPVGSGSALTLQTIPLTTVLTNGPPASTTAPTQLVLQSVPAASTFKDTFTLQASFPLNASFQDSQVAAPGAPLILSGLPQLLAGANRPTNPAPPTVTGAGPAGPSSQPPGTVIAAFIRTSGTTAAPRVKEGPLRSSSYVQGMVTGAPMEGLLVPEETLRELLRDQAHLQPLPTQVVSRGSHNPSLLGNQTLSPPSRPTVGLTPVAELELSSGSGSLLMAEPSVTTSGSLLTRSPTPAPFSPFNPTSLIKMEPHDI
Sequence of ETV5 (P41161 whole entry): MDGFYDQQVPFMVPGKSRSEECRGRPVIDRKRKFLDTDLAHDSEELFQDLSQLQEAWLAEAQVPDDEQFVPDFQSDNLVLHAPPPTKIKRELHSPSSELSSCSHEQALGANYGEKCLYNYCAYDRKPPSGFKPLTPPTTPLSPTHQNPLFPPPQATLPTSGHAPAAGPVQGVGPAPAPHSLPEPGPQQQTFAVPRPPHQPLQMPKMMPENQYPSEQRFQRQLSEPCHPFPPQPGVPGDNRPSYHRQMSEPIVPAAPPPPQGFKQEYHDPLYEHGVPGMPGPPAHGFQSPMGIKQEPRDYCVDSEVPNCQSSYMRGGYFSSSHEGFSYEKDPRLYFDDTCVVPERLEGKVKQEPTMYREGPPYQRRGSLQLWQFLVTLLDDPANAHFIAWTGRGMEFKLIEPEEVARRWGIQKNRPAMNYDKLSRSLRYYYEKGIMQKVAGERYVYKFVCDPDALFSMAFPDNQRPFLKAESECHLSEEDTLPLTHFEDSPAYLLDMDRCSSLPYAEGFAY

Regarding AATTAC, the binding signal with FEV was 1.25 fold enrichment (6-mer frequency, TF over GST control); in the assay with ETV5 it was 1.28 fold enrichment (6-mer frequency, TF over GST control); with HSF1, 1.43 fold enrichment (6-mer frequency, TF over GST control); in the assay with SPIC, 1.33 fold enrichment (6-mer frequency, TF over GST control); in the assay with ELF4, 1.24 fold enrichment (6-mer frequency, TF over GST control); in the assay with ELK4, 1.27 fold enrichment (6-mer frequency, TF over GST control). Moreover, the binding signal in the assay with ETV2 is 1.38 fold enrichment (6-mer frequency, TF over GST control); with ELF3, 1.36 fold enrichment (6-mer frequency, TF over GST control); in the assay with CRX, 1.74 fold enrichment (6-mer frequency, TF over GST control); with ETV1, 1.34 fold enrichment (6-mer frequency, TF over GST control).
For TATCGA, the binding signal with FEV is 1.2 fold enrichment (6-mer frequency, TF over GST control); with ETV5, 1.29 fold enrichment (6-mer frequency, TF over GST control); with HSF1, 1.83 fold enrichment (6-mer frequency, TF over GST control); in the assay with SPIC it was 1.28 fold enrichment (6-mer frequency, TF over GST control); in the assay with ELF4, 1.34 fold enrichment (6-mer frequency, TF over GST control); with ELK4, 1.37 fold enrichment (6-mer frequency, TF over GST control). Besides, the binding signal is 1.44 fold enrichment (6-mer frequency, TF over GST control) with ETV2; 1.55 fold enrichment (6-mer frequency, TF over GST control) with ELF3; 1.59 fold enrichment (6-mer frequency, TF over GST control) with CRX; 1.31 fold enrichment (6-mer frequency, TF over GST control) with ETV1.
In the case of CACGTA, the binding signal with FEV is 1.1 fold enrichment (6-mer frequency, TF over GST control); with ETV5, 1.13 fold enrichment (6-mer frequency, TF over GST control); with HSF1 it was 1.05 fold enrichment (6-mer frequency, TF over GST control); with SPIC, 1.22 fold enrichment (6-mer frequency, TF over GST control); with ELF4 it was 1.2 fold enrichment (6-mer frequency, TF over GST control); in the assay with ELK4, 1.23 fold enrichment (6-mer frequency, TF over GST control). Besides, the binding signal is 1.09 fold enrichment (6-mer frequency, TF over GST control) in the assay with ETV2; 1.18 fold enrichment (6-mer frequency, TF over GST control) with ELF3; 1.06 fold enrichment (6-mer frequency, TF over GST control) with CRX; 1.14 fold enrichment (6-mer frequency, TF over GST control) in the assay with ETV1.
Take TGCCTC: the binding signal with FEV is 1.32 fold enrichment (6-mer frequency, TF over GST control); with ETV5, 1.37 fold enrichment (6-mer frequency, TF over GST control); in the assay with HSF1 it was 1.14 fold enrichment (6-mer frequency, TF over GST control); with SPIC it was 1.4 fold enrichment (6-mer frequency, TF over GST control); with ELF4, 1.34 fold enrichment (6-mer frequency, TF over GST control); with ELK4 it was 1.28 fold enrichment (6-mer frequency, TF over GST control). The binding signal with ETV2 was 1.3 fold enrichment (6-mer frequency, TF over GST control); with ELF3, 1.52 fold enrichment (6-mer frequency, TF over GST control); in the assay with CRX, 1.06 fold enrichment (6-mer frequency, TF over GST control); with ETV1 it was 1.24 fold enrichment (6-mer frequency, TF over GST control).
Turning to AAACCC, the binding signal was 1.29 fold enrichment (6-mer frequency, TF over GST control) in the assay with FEV; 1.29 fold enrichment (6-mer frequency, TF over GST control) in the assay with ETV5; 1.21 fold enrichment (6-mer frequency, TF over GST control) with HSF1; 1.2 fold enrichment (6-mer frequency, TF over GST control) with SPIC; 1.34 fold enrichment (6-mer frequency, TF over GST control) with ELF4; 1.24 fold enrichment (6-mer frequency, TF over GST control) with ELK4. Moreover, the binding signal with ETV2 was 1.34 fold enrichment (6-mer frequency, TF over GST control); with ELF3 it was 1.42 fold enrichment (6-mer frequency, TF over GST control); with CRX it was 1.35 fold enrichment (6-mer frequency, TF over GST control); with ETV1, 1.36 fold enrichment (6-mer frequency, TF over GST control).
For TTAGTT, the binding signal in the assay with FEV is 1.2 fold enrichment (6-mer frequency, TF over GST control); with ETV5, 1.25 fold enrichment (6-mer frequency, TF over GST control); with HSF1, 1.68 fold enrichment (6-mer frequency, TF over GST control); with SPIC it was 1.28 fold enrichment (6-mer frequency, TF over GST control); in the assay with ELF4 it was 1.37 fold enrichment (6-mer frequency, TF over GST control); with ELK4 it was 1.32 fold enrichment (6-mer frequency, TF over GST control). Besides, the binding signal with ETV2 is 1.37 fold enrichment (6-mer frequency, TF over GST control); in the assay with ELF3, 1.25 fold enrichment (6-mer frequency, TF over GST control); in the assay with CRX it was 2.25 fold enrichment (6-mer frequency, TF over GST control); with ETV1 it was 1.33 fold enrichment (6-mer frequency, TF over GST control).
Regarding TCCTAA, the binding signal with FEV is 1.41 fold enrichment (6-mer frequency, TF over GST control); with ETV5, 1.4 fold enrichment (6-mer frequency, TF over GST control); with HSF1, 1.66 fold enrichment (6-mer frequency, TF over GST control); with SPIC it was 1.38 fold enrichment (6-mer frequency, TF over GST control); in the assay with ELF4, 1.44 fold enrichment (6-mer frequency, TF over GST control); with ELK4, 1.39 fold enrichment (6-mer frequency, TF over GST control). In addition, the binding signal in the assay with ETV2 was 1.47 fold enrichment (6-mer frequency, TF over GST control); with ELF3, 1.57 fold enrichment (6-mer frequency, TF over GST control); in the assay with CRX, 2.09 fold enrichment (6-mer frequency, TF over GST control); with ETV1, 1.32 fold enrichment (6-mer frequency, TF over GST control).
As to ATTAAA, the binding signal with FEV is 1.1 fold enrichment (6-mer frequency, TF over GST control); in the assay with ETV5 it was 1.2 fold enrichment (6-mer frequency, TF over GST control); in the assay with HSF1 it was 1.97 fold enrichment (6-mer frequency, TF over GST control); with SPIC, 1.14 fold enrichment (6-mer frequency, TF over GST control); with ELF4, 1.16 fold enrichment (6-mer frequency, TF over GST control); with ELK4, 1.1 fold enrichment (6-mer frequency, TF over GST control). The binding signal with ETV2 is 1.16 fold enrichment (6-mer frequency, TF over GST control); with ELF3 it was 1.05 fold enrichment (6-mer frequency, TF over GST control); with CRX, 2.99 fold enrichment (6-mer frequency, TF over GST control); in the assay with ETV1, 1.18 fold enrichment (6-mer frequency, TF over GST control).

Source of the values: PMC7862700, “An all-to-all approach to the identification of sequence-specific readers for epigenetic DNA modifications on cytosine”.
